# Values joined by “and” are separate entries in the source; they are usually repeats but may differ in a detail not shown here. Equal entries are not always repeated. Active and inactive are the calls of the source.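 How the source made its calls, unless noted: active means mean z-score across replicates of 1.96 or higher in either the MELAS or the Rieske mutant cell line; inactive means the rest.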
# Tests used:
# [1] = viability loss with induced miR-34 in A549 – imaging, A549 dox-inducible miR-34, nuclei and caspase counts, primary screen (AID 1347080;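 active means compounds whose cell count with miR-34 switched on is under 0.7 times the count with it off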); conditions: A549 miR-34 inducible, Hoechst nuclei count, 48 h
# [2] = MELAS cybrid and Rieske KO viability enhancers – cell-based, MELAS cybrids, Rieske KO mouse fibroblasts, CellTiter-Glo, primary screen (AID 1508586); conditions: low glucose;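 further: z relative to plate mean and SD of compound and empty wells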
# [3] = stronger effect = lower value, cell number ratio, induced over uninduced
# [4] = measured here: relative caspase fold change +Dox/-Dox
# [5] = measured here: total cells with miR-34 induction, stronger effect = lower value
# [6] = measured here: total cells without miR-34 induction
# [7] = MELAS cybrid survival, CellTiter-Glo 48 h, stronger effect = higher value
# [8] = Rieske KO mouse fibroblast survival, CellTiter-Glo 72 h
# Further: test concentration not given here.
SMILES,"fold change [1, 3]","fold change [1, 4]","cell count [1, 5]","cell count [1, 6]","z-score [2, 7]","z-score [2, 8]"
CC(=O)O[C@]1(C(C)=O)CC[C@H]2[C@@H]3C[C@H](C)C4=CC(=O)C=C[C@]4(C)[C@@]3(F)[C@H](O)C[C@@]21C,0.862 (inactive),1.9,5370,6240,-0.0969 (inactive),-0.184
CC1CC(=O)NN=C1c1ccc(NN=C(C#N)C#N)cc1 (stereo not drawn),0.851 (inactive),1.15,8280,9730,-0.305 (inactive),-0.733
O=C(c1cccc(Cl)c1F)N1CCN(Cc2cccc(Nc3nccs3)n2)CC1,0.822 (inactive),4.5,2250,2740,-0.421 (inactive),-0.143
COc1cc(-c2cc(-c3cccc(O)c3)cnc2N)cc(OC)c1OC,0.804 (inactive),0.388,5380,6700,-0.34 (inactive),-0.00175
OCC(O)C(O)CO (stereo not drawn),0.967 (inactive),0.463,8430,8720,-0.193 (inactive),-0.162
COC1=CC(=O)CC(C)[C@@]12Oc1c(Cl)c(OC)cc(OC)c1C2=O (stereo partly drawn),0.974 (inactive),0.639,8290,8510,-0.169 (inactive),-0.138
C=C1CCC(O)CC1=CC=C1CCC[C@]2(C)C(C(C)CCCC(C)C)CC[C@@H]12 (stereo partly drawn),0.915 (inactive),0.845,8000,8740,-0.279 (inactive),-0.0631
CC1(C)S[C@H]2C(NC(=O)C(NC(=O)N3CCN(S(C)(=O)=O)C3=O)c3ccccc3)C(=O)N2C1C(=O)O (stereo partly drawn),0.882 (inactive),0.658,7720,8750,-0.292 (inactive),-0.225
CC(C)C1C(=O)NC(CCCN=C(N)N)C(=O)NCC(=O)NC(CC(=O)O)C(=O)NC(Cc2ccccc2)C(=O)N1C (stereo not drawn),0.841 (inactive),0.758,304,361,0.703 (inactive),-0.232
Cn1nccc1-c1cc(C(=O)NCc2ccc(S(C)(=O)=O)cn2)c(=O)n(-c2cccc(C(F)(F)F)c2)c1,0.851 (inactive),0.538,8120,9540,-0.549 (inactive),0.346
Cc1cc2c(F)c(Oc3ncnn4cc(OCC(C)O)c(C)c34)ccc2[nH]1 (stereo not drawn),1.07 (inactive),0.907,4250,3990,-0.638 (inactive),0.759
CON=C(C(=O)NC1C(=O)N2C(C(=O)OCOC(=O)C(C)(C)C)=C(C=Cc3scnc3C)CS[C@H]12)c1csc(N)n1 (stereo partly drawn),0.852 (inactive),0.561,7580,8900,-0.26 (inactive),0.818
CCN1CCN(C(=O)NC(C(=O)NC2C(=O)N3C(C(=O)O)=C(CSc4nnnn4C)CS[C@H]23)c2ccc(O)cc2)C(=O)C1=O (stereo partly drawn),0.907 (inactive),0.724,7730,8520,0.121 (inactive),0.0185
Cc1cc(OCCCS(C)(=O)=O)cc(C)c1-c1cccc(COc2ccc3c(c2)OCC3CC(=O)O)c1 (stereo not drawn),0.928 (inactive),0.766,7480,8070,-0.428 (inactive),0.0224
COC1O[C@H]2O[C@@]3(C)CC[C@H]4[C@@H](C)CC[C@@H]([C@H]1C)[C@@]24OO3 (stereo partly drawn),0.86 (inactive),1.37,7410,8620,-0.241 (inactive),0.578
C[C@]12CCC(=O)C=C1CC[C@@H]1[C@H]2C(O)C[C@@]2(C)[C@H]1CC[C@@]2(O)C(=O)CO (stereo partly drawn),0.923 (inactive),0.886,5230,5670,-0.31 (inactive),-0.201
CC1CNc2c(cccc2S(=O)(=O)N[C@@H](CCCN=C(N)N)C(=O)N2CCC(C)CC2C(=O)O)C1 (stereo partly drawn),0.97 (inactive),0.669,7750,7990,-0.261 (inactive),-0.0788
C#C[C@@]1(O)CC[C@H]2[C@@H]3CCC4=CC(=O)CC[C@@H]4[C@@H]3CC[C@@]21CC,0.929 (inactive),0.428,7310,7880,-0.214 (inactive),0.0474
O=C(NCC(O)CO)c1ccncc1Nc1ccc(I)cc1F (stereo not drawn),1.05 (inactive),0.75,3270,3120,-0.688 (inactive),-1.18
Nc1ncnc2c1ncn2C1OC(CO)C(O)C1O (stereo not drawn),0.838 (inactive) and 0.824 (inactive),0.867 and 1.17,6490 and 8470,7740 and 10300,-0.00177 (inactive) and -0.197 (inactive),-2.04 and 0.972
CC1(C)S[C@H]2C(NC(=O)C(N)c3ccccc3)C(=O)N2C1C(=O)O (stereo partly drawn),0.913 (inactive),0.727,8130,8910,-0.295 (inactive),-0.19
OC(c1cc(C(F)(F)F)nc2c(C(F)(F)F)cccc12)[C@H]1CCCCN1 (stereo partly drawn),0.875 (inactive),0.688,5320,6090,0.101 (inactive),-0.0437
CC(C)Oc1ccc(-c2cnc3c(-c4ccnc5ccccc45)cnn3c2)cc1,0.806 (inactive),0.45,5470,6780,-0.164 (inactive),0.555

# — PubChem BioAssay
